Experimental data reported in the supplement of paper PMC10127200.
Structures can show the parent of a compound that is named as a salt.

Columns and labels:
Test in all cases: Euclidean distance of Cell Painting phenotypic profile (signed KS, 77 features) to DMSO centroid (dimensionless distance); 5 or 10 uM (library dependent); higher = stronger phenotypic change vs DMSO (phenoactivity)
Details in all cases: 48 h
786-O = tested on: 786-O
In short: (§1)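 Library compounds were applied at 10 or 5 uM, depending on the library, with 0.1% DMSO final, for 48 h to five cancer lines and a healthy fibroblast line. After staining, cells were imaged confocally at 20X across 9 fields per well, and Harmony extracted 77 features, each scored as a signed Kolmogorov-Smirnov statistic against vehicle wells on the same plate. Phenoactivity is the Euclidean distance between each profile and the median vehicle profile, with profiles first plate-position corrected, correlation-weighted and averaged over replicates at the top dose.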

A549 = tested on: A549
In short: as §1

DU145 = tested on: DU145
In short: as §1

FB = tested on: FB
In short: as §1

HEPG2 = tested on: HEPG2
In short: as §1

OVCAR4 = tested on: OVCAR4
In short: as §1

Row | Compound | Euclidean distance (786-O) | Euclidean distance (A549) | Euclidean distance (DU145) | Euclidean distance (FB) | Euclidean distance (HEPG2) | Euclidean distance (OVCAR4)
1 | C=CCCCCCCCCC(=O)[O-].C=CCCCCCCCCC(=O)[O-].[Zn+2] [Zinc Undecylenate] | 1.22 | 2.06 | 1.09 | 1.1 | 0.358 | 1.9
2 | C=CC(=O)Nc1cccc(Oc2nc(Nc3ccc(N4CCN(C)CC4)c(F)c3)nc3[nH]ccc23)c1 [Avitinib (AC0010)] | 4.87 | 4.16 | 3.49 | 3.92 | 3.45 | 3.76
3 | OC(Cn1cncn1)(Cn1cncn1)c1ccc(F)cc1F [Fluconazole] | 1.5 | 1.3 | 1.41 | 1.35 | 0.443 | 1.44
4 | NS(=O)(=O)c1cc2c(cc1C(F)(F)F)NC(Cc1ccccc1)NS2(=O)=O (stereo not given) [Bendroflumethiazide] | 0.918 | 0.995 | 1.62 | 1.34 | 1.05 | 2.02
5 | CCCN[C@H]1CCc2nc(N)sc2C1 [Pramipexole 2HCl Monohydrate] | 0.779 | 1.01 | 1.58 | 1.08 | 0.888 | 1.26
6 | Cc1nccn1CC1CCc2c(c3ccccc3n2C)C1=O (stereo not given) [Ondansetron HCl] | 1.31 | 1.62 | 1.01 | 1.16 | 0.865 | 0.943
7 | CC(C)NCC(O)COc1cccc2[nH]ccc12 (stereo not given) [Pindolol] | 0.941 | 0.858 | 0.721 | 1.06 | 0.588 | 0.895
8 | C=CC[C@@H]1/C=C(\C)C[C@H](C)C[C@H](OC)[C@H]2O[C@@](O)(C(=O)C(=O)N3CCCC[C@H]3C(=O)O[C@H](/C(C)=C/[C@@H]3CC[C@@H](O)[C@H](OC)C3)[C@H](C)[C@@H](O)CC1=O)[C@H](C)C[C@@H]2OC [Tacrolimus (FK506)] | 0.986 | 1.47 | 2.38 | 1.07 | 0.59 | 0.647
9 | Cc1ccc(C(C)C)c(O)c1 [Thymol] | 0.798 | 1.8 | 1.2 | 0.901 | 0.572 | 1.46
10 | CCCc1cc(=O)[nH]c(=S)[nH]1 [Propylthiouracil] | 0.782 | 1.25 | 2.02 | 1.4 | 0.77 | 1.77
11 | CSCC1CN(/N=C/c2ccc([N+](=O)[O-])o2)C(=O)O1 (stereo not given) [Nifuratel] | 0.806 | 0.74 | 0.807 | 0.93 | 1.19 | 1.09
12 | Cc1c(Nc2ncccc2C(=O)O)cccc1C(F)(F)F [Flunixin Meglumin] | 1.03 | 0.853 | 0.874 | 0.516 | 1.42 | 1.88
13 | CN1C(=O)C(Cc2c[nH]c3ccccc23)NC1=S (stereo not given) [Necrostatin-1] | 1.05 | 1.61 | 1.1 | 0.994 | 0.953 | 1.55
14 | Cc1ccc(=O)n(-c2ccccc2)c1 [Pirfenidone] | 1.25 | 0.718 | 1.64 | 0.845 | 0.297 | 1.38
15 | C[C@@H](NCCCc1cccc(C(F)(F)F)c1)c1cccc2ccccc12 [Cinacalcet HCl] | 1.32 | 1.57 | 1.89 | 1.06 | 1.85 | 1.42
16 | C[n+]1ccccc1C=NO [Pralidoxime Iodide] | 1.45 | 0.771 | 0.975 | 0.641 | 0.434 | 0.907
17 | Cc1ccnc2c1NC(=O)c1cccnc1N2C1CC1 [Nevirapine] | 1.2 | 0.789 | 0.803 | 0.827 | 1.93 | 0.872
18 | O=C1c2c(O)cccc2C([C@@H]2O[C@H](CO)[C@@H](O)[C@H](O)[C@H]2O)c2cc(CO)cc(O)c21 (stereo not given in full) [Aloin] | 1.2 | 0.555 | 0.756 | 0.842 | 0.479 | 0.881
19 | CCCCC(=O)O[C@]1(C(=O)CO)[C@@H](C)C[C@H]2[C@@H]3CCC4=CC(=O)C=C[C@]4(C)[C@@]3(F)[C@@H](O)C[C@@]21C [Betamethasone Valerate] | 1.33 | 1.98 | 2.2 | 1.71 | 0.591 | 2.13
20 | CC1(C)Cc2c(sc(NC(=O)c3ccn[nH]3)c2C(N)=O)C(C)(C)O1 | 0.808 | 0.814 | 1.54 | 1.43 | 0.816 | 1.06
21 | Cn1c(Cn2ccc(C(F)(F)F)c(Oc3cc(Cl)cc(C#N)c3)c2=O)n[nH]c1=O [Doravirine (MK-1439)] | 1.23 | 0.8 | 1.11 | 1.13 | 0.593 | 0.914
22 | COc1ccc(NS(=O)(=O)c2sc3ccc(Cl)cc3c2C)cc1N1CCNCC1 | 2.31 | 1.39 | 1.12 | 1.13 | 1.35 | 1.29
23 | Cc1c(N(C)C)c(=O)n(-c2ccccc2)n1C [Amidopyrine] | 1.3 | 0.92 | 0.804 | 1.15 | 1.63 | 1.17
24 | O=C(NCc1cccc(O)c1)Nc1nc(-c2ccncc2)cs1 | 1.82 | 1.54 | 3.26 | 3.61 | 1.47 | 1.88
25 | CN(C)CCC=C1c2ccccc2C(C)(C)c2ccccc21 [Melitracen hydrochloride] | 1.33 | 1.82 | 2.27 | 2.65 | 1.5 | 1.37

Row | Compound | Euclidean distance (786-O) | Euclidean distance (A549) | Euclidean distance (DU145) | Euclidean distance (FB) | Euclidean distance (HEPG2) | Euclidean distance (OVCAR4)
26 | Cc1cccc(Oc2cnc(=O)[nH]c2)c1 | 1.47 | 1.3 | 1.39 | 1.47 | 0.543 | 0.931
27 | NCCCCCNCC12CC3CC(CC(C3)C1)C2 [IEM 1754 dihydrobroMide] | 0.936 | 0.504 | 0.662 | 0.973 | 2.44 | 0.664
28 | O=C1Nc2ccccc2C1=O [Isatin] | 0.739 | 1.21 | 1.26 | 1.29 | 1.03 | 1.39
29 | CC1=Nc2ccc(Cl)cc2S(=O)(=O)N1 [Diazoxide] | 1.25 | 0.782 | 1.19 | 1.21 | 1.01 | 1.25
30 | CN1CCc2c(c3ccccc3n2Cc2ccccc2)C1 [Mebhydrolin napadisylate] | 1.27 | 1.06 | 0.544 | 1.03 | 1.31 | 1.49
31 | CCOC(=O)[C@H](CCc1ccccc1)N[C@@H](C)C(=O)N(CC(=O)O)C1Cc2ccccc2C1 [Delapril Hydrochloride] | 1 | 1.15 | 0.898 | 1 | 0.353 | 1.06
32 | N#Cc1cc(CN2CCC(Nc3ncnc4sc(Cl)cc34)CC2)ccc1F | 0.974 | 1.39 | 1.03 | 1.19 | 1.15 | 1.37
33 | Nc1ccccc1NC(=O)c1ccc(CNC(=O)OCc2cccnc2)cc1 [Entinostat (MS-275)] | 3.47 | 2.57 | 2.22 | 3.25 | 2.93 | 2.57
34 | CN/C(=N\CCSCc1nc[nH]c1C)NC#N [Cimetidine] | 0.94 | 0.861 | 0.762 | 0.864 | 0.95 | 1.25
35 | OCc1cc([C@@H](O)CNCCCCCCOCCOCc2c(Cl)cccc2Cl)ccc1O [Vilanterol Trifenate] | 1.28 | 0.985 | 1.38 | 1.28 | 0.721 | 1.76
36 | Cc1cc(O)cc(C)c1Cl [Chloroxylenol] | 0.814 | 0.825 | 1.13 | 0.9 | 0.668 | 0.718
37 | Cc1cnc(Nc2ccc(OCCN3CCCC3)cc2)nc1Nc1cccc(S(=O)(=O)NC(C)(C)C)c1 | 4.21 | 4.4 | 2.95 | 4.43 | 2.96 | 3.56
38 | CN(C)[C@@H](CCOc1cccc2ccccc12)c1ccccc1 [Dapoxetine HCl] | 1.49 | 0.787 | 2.96 | 1.26 | 1.1 | 1.26
39 | Cc1cccc(C)c1N(CC(=O)Nc1ccc(-c2ncon2)cc1)C(=O)C1CCS(=O)(=O)CC1 [Amenamevir] | 1.07 | 0.772 | 0.783 | 1.3 | 0.5 | 1.2
40 | CN1C(N)=N[C@](C)(c2cc(NC(=O)c3ccc(F)cn3)ccc2F)CS1(=O)=O [Verubecestat (MK-8931)] | 0.523 | 0.58 | 0.609 | 0.675 | 0.509 | 0.924
41 | CC1(C)CCC[C@]2(C)[C@H]3CC(=O)O[C@]3(C)CC[C@@H]12 [Sclareolide] | 1.98 | 1.52 | 1.35 | 0.844 | 1.58 | 1.36
42 | O=C(Nc1ncc([N+](=O)[O-])s1)c1ccccc1O [Tizoxanide] | 2.03 | 1.85 | 2.61 | 2.81 | 2.81 | 1.81
43 | CCS(=O)(=O)CCn1c([N+](=O)[O-])cnc1C [Tinidazole] | 0.626 | 0.68 | 0.693 | 0.579 | 0.533 | 1.48
44 | CCn1c2ccccc2c2cc(Nc3ccnc(NCCCN4CCOCC4)n3)ccc21 | 3.23 | 2.84 | 1.12 | 2.94 | 2.27 | 1.98
45 | CC(=O)[C@@]1(O)CC[C@H]2[C@@H]3C[C@H](C)C4=CC(=O)C=C[C@]4(C)[C@@]3(F)[C@@H](O)C[C@@]21C [Fluorometholone] | 0.819 | 2.59 | 1.54 | 1.73 | 1.04 | 1.8
46 | Cn1cc(C2=C(c3ccc(Cl)cc3Cl)C(=O)NC2=O)c2ccccc21 | 1.92 | 0.949 | 1.79 | 1.57 | 1.08 | 1.01
47 | NCC(=O)Nc1ccc(-n2nc(C(F)(F)F)cc2-c2ccc3c(ccc4ccccc43)c2)cc1 | 1.57 | 1.4 | 0.783 | 1.33 | 1.34 | 1.38
48 | CN(C)C(=O)c1ccc(S(=O)(=O)c2ccc(NC(=O)[C@@](C)(O)C(F)(F)F)c(Cl)c2)cc1 | 0.701 | 1.81 | 0.801 | 0.955 | 2 | 0.57
49 | NS(=O)(=O)c1cc(Cl)c(Cl)c(S(N)(=O)=O)c1 [Dichlorphenamide] | 0.93 | 0.762 | 0.774 | 0.872 | 0.87 | 1.01
50 | c1ccc2c(CCNc3ccc(Nc4ccncc4)cc3)c[nH]c2c1 | 2.61 | 2.76 | 1.77 | 2.87 | 2.65 | 3.75
